Among all 69,000 compounds or so, about 8,600 (12%) showed an effect of 50% or more. For the sample, strong results were picked, then their nearest neighbours and some compounds at random.
What follows are molecules tested on Plasmodium berghei (assay: Screen against P. berghei liver stage (PbLuc), transformed with Luciferase, at 10uM). Settings: tested at 10 uM.
Type: functional, HepG2

Row | Structure (SMILES) | INHIBITION [%]
1 | Cc1nc(CN(CCS(C)(=O)=O)C(C)(C)C)no1 | 12.9
2 | Cc1cc(C)n2nc(C(=O)N3CCCC4(CNC(=O)O4)C3)cc2n1 (centres undefined) | 27.4
3 | Cn1nc(CN2CCCCC2)c2c1CN(Cc1ccoc1)C2 | 11.3
4 | Cc1ccc(CNC(=O)Cn2c(=O)c3cccnc3n2C)cc1F | 47.2
5 | CC(=O)c1c(C)nn(S(=O)(=O)c2ccc(C)c(C)c2)c1C | 4.97
6 | CC(C)NC(=O)N(C)C1CCN(c2ccccc2Cl)C1=O (centres undefined) | -6.61
7 | Cc1nn2c(NC(=O)CSc3ncccn3)csc2nc1=O | 3.77
8 | O=C(NC1CCC1)[C@@H]1CCO[C@@H]2CCN(C3CCCC3)C[C@@H]21 | 53.4
9 | Cc1cccc2sc(NC(=O)CN3CCCC4(CC3)CNC(=O)O4)nc12 (centres undefined) | 38.7
10 | CCn1nc(C)c2nc(C(C)C)nc(NCC(=O)N3CCOCC3)c21 | 48.2
11 | CCNC(=O)C1CCN(Cc2csc(-c3ccc(C)o3)n2)CC1 | 20.2
12 | CCc1nnc(CNC(=O)CCN2CCN(c3cccc(C)c3)CC2)s1 | 52.1
13 | CCOC(=O)C1CCN(C(=O)CN2CCCC2c2ccsc2)CC1 (centres undefined) | 54.6
14 | CS(=O)(=O)N1CCCC12CCCN(S(=O)(=O)c1ccc(F)c(F)c1)C2 (centres undefined) | -0.371
15 | CNC(=O)CNC(=O)NCc1cc2c(s1)CCC(C)(C)C2 | 26.1
16 | NC(=O)CN1CCC(NC(=O)COCCOc2ccccc2)CC1 | 31.6
17 | Cc1cnn(CC2CCCN2C(=O)c2cccc(-n3ccc(C)n3)c2)c1 (centres undefined) | -17
18 | O=S(=O)(Cc1cccc(Cl)c1)CC(O)Cn1cccn1 (centres undefined) | 57.5
19 | O=C(Cc1cccnc1)N1CCC(c2nnc(-c3ccccn3)o2)CC1 | 1.5235
20 | Cc1nc2c(c(=O)[nH]1)CCN(Cc1ccc3c(c1)CCCN3C)C2 | 31.6
21 | CC1CCN(c2nc3cn(C4CCS(=O)(=O)C4)c(=O)c-3c[nH]2)CC1 (centres undefined) | -16.3
22 | O=C(O)[C@@H]1CN(C2CCCC2)C[C@H]1C1CC1 | 57.9
23 | CC(=O)N1CCN([C@@H]2CCC[C@@H](N(C)C(=O)C3CC3)[C@H]2O)CC1 | 45.6
24 | CN(C)CC(=O)N1CCO[C@@H]2CC(COCc3ccncc3)C[C@H]21 (some centres undefined) | 11.3
25 | Cc1cc(Cc2ccccc2C)cc(C2CCCNC2)n1 (centres undefined) | -11.4
26 | CN(Cc1nc(C2CC2)no1)C(=O)c1cccc(CC2CCNCC2)c1 | 59.7
27 | COc1cccc(-c2noc3c2CN(c2nc(C)ncc2C)CC3)c1 | 80
28 | Cc1ccc(N2CCC3(CCN(C(=O)C4CCOC4)CC3)CC2)nn1 (centres undefined) | -45.8
29 | CC(C)c1n[nH]c(C2CN(C(=O)c3cc(Cl)c[nH]3)CCO2)n1 (centres undefined) | -17.4

From ChEMBL document CHEMBL4513216, “Probing the Open Global Health Chemical Diversity Library for Multistage-Active Starting Points for Next-Generation Antimalarials” (ACS Infect Dis, 2020)
